CYP2C9 act: CYP2C9 (human) activation; P11712; recombinant CYP2C9, luciferin-H conversion, luminescence; hits give high values; factor 1 = untreated enzyme, 0 = blocked; activation factor at 5 µM; actives 1.4% (n = 96,000);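 active means activation factor of 2 or more for CYP2C9 at a 5 µM dose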;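 further: 0 = sulfaphenazole-blocked wells and 1 = vehicle-only wells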
sEH activator: increases human soluble epoxide hydrolase activity | P34913 | purified human sEH enzymatic activity, activator screen | activation, % at 2 µM | actives 0.04% (n = 91,000); in the data active means activation above about 37%
CYP2C19 activ: cytochrome P450 2C19 (human) activation | P33261 | recombinant CYP2C19, luciferin-H EGE luminescence; hits give high values; 0 = fully inhibited enzyme, 1 = untreated enzyme | activation factor at 5 µM | 96,000 tested, under 10 active;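 active means activation factor of at least 2 at 5 µM in the primary screen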;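 further: 0 = wells with 2.5 mM tranylcypromine and 1 = vehicle-only wells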
sEH inh: blocks human soluble epoxide hydrolase activity. P34913. recombinant human sEH enzymatic activity assay. inhibition, % at 2 µM. actives 0.34% (n = 91,000); in the data active means inhibition above about 80%
CYP2C9 inhib: inhibitors of human CYP2C9; CYP2C9 Supersomes, luciferin-H conversion, luminescence; P11712; inhibition, % at 5 µM; AID 777; actives 20% (n = 96,000);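 active means blocking of liver enzyme CYP2C9 beyond about 50% at 5 µM, limit read from the data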
CYP2C19 inhib: inhibitors of human CYP2C19. P33261. CYP2C19 Supersomes, luciferin-H EGE luminescence, 30 min. inhibition, % at 5 µM. actives 21% (n = 96,000);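 active means CYP2C19 inhibition above a set limit at 5 µM in the primary screen, cut at about 50% in these data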;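 further: plate controls were negative control wells for no effect and 2.5 mM tranylcypromine positive control for full effect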
An asterisk follows results filed as active; . = not tested or not shown. A selection: hits, their analogues and other compounds. The true share with any hit is near 27%.

SMILES	CYP2C9 act	sEH activator	CYP2C19 activ	sEH inh	CYP2C9 inhib	CYP2C19 inhib
COc1ccc(OC)c(NC(=O)C2CCCN2C(=O)C2CCC(C)CC2)c1 (centres undefined)	0.4	3.3	0.5	-1.6	57.2*	53.1*
COC(=O)c1[nH]c2ccc(F)cc2c1NC(=O)CCN1CCN(Cc2ccc3c(c2)OCO3)CC1	1.1	3.7	1	-5.5	-10.6	0.2
CCOc1ccc(OCc2cccc(C(=O)O)c2)cc1	0	.	0	.	98.9*	100.0*
COc1ccc(C(=O)O)cc1F	1.1	-4.5	1.1	3.3	-5.7	-12.9
O=C(CN1C(=O)CSC1=O)Nc1ccc(C(=O)O)cc1	1.1	.	0.8	.	-5.8	24.6
COc1ccc(Cl)cc1NC(=O)C1CCCN(S(=O)(=O)c2cccc3nonc23)C1 (centres undefined)	.	0.3	.	-2.9	.	.
O=S(=O)(Cc1ccccc1)NCC1CCCO1 (centres undefined)	1.1	.	0.9	.	-8.3	7.9
CC(NC(=O)c1ccc(CS(=O)(=O)Cc2ccccc2F)o1)c1ccc2c(c1)OCCO2 (centres undefined)	.	4.0	.	-1.4	.	.
Cc1onc(-c2c(F)cccc2Cl)c1C(=O)OCN1C(=O)c2ccccc2C1=O	0.6	.	0.4	.	42.4	55.6*
CCCCN1C2=C(C(=O)CC(C)(C)C2)C(c2ccccc2)C2=C1c1ccccc1C2=O (centres undefined)	0.9	4.3	1	-5.0	8.5	-2.4
Fc1cccc(NCc2cn3ccccc3n2)c1	0.7	-7.8	0.2	5.9	31.8	78.0*
CCOC(=O)c1[nH]cnc1C(=O)Nc1ccncc1	0.5	0.5	0.7	-0.6	54.2*	33.0
Cc1ccc(S(=O)(=O)N(CCCN2CCCC2=O)Cc2cc3c(C)ccc(C)c3[nH]c2=O)cc1	0.4	-1.9	0.9	4.6	62.8*	10.9
COC(=O)c1ccc(C(C(=O)NCc2ccccc2)N(Cc2ccco2)C(=O)c2cnccn2)cc1 (centres undefined)	0.8	14.5	0.7	-14.9	20.2	25.6
O=C(NCC1CCCCC1)C1CCN(C(=O)NC2CCCCC2)CC1	0.6	.	0.8	.	36.8	20.5
O=C1CCc2cc(S(=O)(=O)NC(Cc3ccccc3)C(=O)NC3CCCC3)ccc2N1 (centres undefined)	0.8	4.0	0.9	-6.8	15.4	11.1
CCCCCSc1nc2c(c(=O)[nH]c(=O)n2C)n1CCc1ccccc1	1	.	1	.	-3.4	0.1
CC(Nc1cccc2ccccc12)C(=O)N/N=C/c1ccccn1 (centres undefined)	1.1	11.1	0.1	-12.2	-14.0	86.0*
Cc1cccc(Sc2c(C=O)c3ccccc3n2C)c1	0.2	-1.6	0.2	1.7	77.4*	80.9*
CN1CCN(C(=O)c2ccc(COc3ccc(Cl)cc3Cl)cc2)CC1	1	-4.5	1.1	9.6	-1.8	-6.7
Cc1cc(NC(=O)c2cncc(Br)c2)n(-c2ccccn2)n1	1.6	5.0	1	-3.5	-58.6	4.5
COc1ccc(N2CCN(C(=O)CCn3nnc4ccccc43)CC2)cc1	1	-11.4	0.8	10.3	4.4	20.9
COc1ccc(C)cc1NC(=O)CN(C)S(=O)(=O)c1cnc[nH]1	0.3	23.9	0.2	-24.4	72.8*	78.1*
COc1ccc(C2c3c(ccc4ccccc34)Oc3ncn4nc(CO/N=C/c5ccccc5)nc4c32)cc1 (centres undefined)	0.4	-2.4	1	1.5	56.1*	-0.3
Cn1cc(S(=O)(=O)CC(=O)N2CCCc3ccccc32)c2ccccc21	1.9	3.9	0.2	-6.7	-88.4	83.5*
Cc1sc2nc(SCC(=O)NCCO)n(C)c(=O)c2c1C	0.8	-7.1	1	6.2	15.1	1.7
O=c1c(-c2ccc(F)cc2)coc2c3c(ccc12)OCCO3	1	7.8	0.9	-7.7	3.6	11.5
COc1ccc(S(=O)(=O)N2CCc3ccccc32)cc1C(=O)OCc1c(C)noc1C	0	4.0	0.1	-3.5	98.9*	94.6*
CC(C)CC(=O)c1c[nH]c(C(=O)NCCCN2CCOCC2)c1	1.1	.	1.2	.	-8.6	-17.0
Cc1cnc(NC(=O)c2cc3c(C)nn(-c4ccccc4)c3s2)s1	0.3	-0.8	0.4	4.3	65.6*	56.4*
